Screens (PubChem)
NPC1 prom act: NPC1 promoter activation. Huh7 NPC1 promoter luciferase reporter, 24 h. Potency, µM (titrated, usually from 9.22 µM), for the others: at the highest dose activation, most hits filed as activators. AID 485313. 320,000 compounds, 2.4% hits; note: % of control where 0% means no effect; nearly all actives have a fitted effect of over 60% in size
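Huh7 reporter cells (NPC1 promoter driving luciferase) are dosed with compound for 24 h at 37 °C, 5% CO2; luciferase detection reagent is then added and luminescence measured after 10 min at ambient temperature.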
Rab9 promoter act: activators of Rab9 promoter. Huh7 Rab9 promoter-luciferase reporter, luminescence, 24 h. Potency, µM (doses to about 9.22 µM), for inactives: top-dose activation, negative = inhibition, usual class: activators. 320,000 compounds, 2.8% hits; note: % of control where 0% means no effect; nearly all actives have a fitted effect of over 60% in size
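Huh7 reporter line, Rab9 promoter upstream of luciferase. Compound exposure 24 h at 37 °C in reduced-serum medium with 10% FBS. Read-out: luminescence.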
SMN2 splice enh: enhancers of SMN2 splice variant expression. HEK293 SMN2-luciferase splicing reporter, luminescence, 30-36 h. Potency, µM (top dose mostly 46.1 µM), inactives show at the top dose activity change, positive = activation, most hits filed as activators. 210,000 compounds, 2.8% hits. AID 1458; note: % of control where 0% means no effect; nearly all actives have a fitted effect of over 55% in size
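HEK293 cells carry an SMN2 minigene-luciferase reporter in which exon 7 inclusion puts luciferase in frame. Cells were seeded at 2000 cells/well, attached for 10-12 hours, then exposed to compounds for 30-36 hours at 37C before ONE-Glo luminescence.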
ELG1 repair inh: ELG1-dependent DNA repair inhibition; HEK293T ELG1-luciferase reporter, luminescence, 16 h; DNA damage induced by 5-fluorouridine; Potency, µM (top dose mostly 46.1 µM), without a hit: at the highest dose activity change, negative = inhibition, hits mostly inhibitors; 330,000 compounds, 2.3% hits; note: % is set by controls: 0 for no effect and ±100 for the full control effect; nearly all actives have a fitted effect of over 55% in size
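In this reporter screen, reduction of luminescence relative to DMSO vehicle indicated activity. Compounds and 5-fluorouridine were added together to 2,000 cells per well, incubated for 16 hr at 37 °C, then developed with ONE-Glo.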
ELG1 genotox: genotoxicity induction in ELG1-luciferase HEK293T cells; HEK293T ELG1-luciferase reporter, luminescence, 16 h; Potency, µM (titrated, usually from 46 µM), inactives show top-dose activity change, positive = activation, most hits filed as activators; 330,000 compounds, 1.3% hits; note: % of control where 0% means no effect; nearly all actives have a fitted effect of over 60% in size
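Cells (2,000/well) expressing the ELG1-luciferase fusion are dosed by pin tool and kept 16 hr at 37 °C, 5% CO2. Signal comes from ONE-Glo luciferase reagent after 30 min at room temperature.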
FLuc counter: firefly luciferase modulation, counter-screen for miR-21 project. P08659. purified FLuc, Km substrates, luminescence inhibition. Potency, µM (titrated, usually from 57.5 µM), for inactives: top-dose activity change, negative = inhibition, hits mostly inhibitors. 360,000 compounds, 6.9% hits. AID 588342;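 note: plate controls were vehicle for no effect and reference inhibitor for full effect; nearly all actives have a fitted effect of over 55% in size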
Target sequence (P08659 whole entry, looked up): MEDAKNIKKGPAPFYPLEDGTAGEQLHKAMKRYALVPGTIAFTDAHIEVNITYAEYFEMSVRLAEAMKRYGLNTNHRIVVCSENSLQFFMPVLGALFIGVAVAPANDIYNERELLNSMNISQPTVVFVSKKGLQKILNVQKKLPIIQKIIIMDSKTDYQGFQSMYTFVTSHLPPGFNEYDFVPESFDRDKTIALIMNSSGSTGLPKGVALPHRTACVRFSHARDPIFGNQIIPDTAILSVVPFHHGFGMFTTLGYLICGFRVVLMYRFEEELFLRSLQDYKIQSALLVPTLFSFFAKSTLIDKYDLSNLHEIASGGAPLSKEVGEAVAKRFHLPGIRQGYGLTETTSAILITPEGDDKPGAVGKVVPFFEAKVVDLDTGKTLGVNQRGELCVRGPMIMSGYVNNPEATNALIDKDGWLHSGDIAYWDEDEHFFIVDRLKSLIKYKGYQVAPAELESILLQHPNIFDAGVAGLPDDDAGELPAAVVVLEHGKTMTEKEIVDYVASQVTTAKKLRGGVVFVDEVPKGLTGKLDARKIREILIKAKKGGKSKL
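Biochemical qHTS of compounds, final roughly 60 µM downward over six points, against 10 nM purified firefly luciferase using Km concentrations of substrates (10 uM D-luciferin, 10 uM ATP) in Tris acetate pH 7.5 buffer; luminescence output.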
* = called active by the depositor; ? = inconclusive; . = no result given; [ ] = dose if it differs, or a comment. Sampled rows, rich in hits. Any-hit rate of the full collection: about 9.2%. Calls come from the whole dose curve; as a rule, active = well fitted curve in the direction sought with a large enough effect; inconclusive = small, poorly fitted or top-dose-only effect, or another doubt; inactive = no such curve, though single readings can be large; an effect the other way counts as inactive or inconclusive. Potency is the fitted concentration of half-maximal effect.

SMILES	NPC1 prom act	Rab9 promoter act	SMN2 splice enh	ELG1 repair inh	ELG1 genotox	FLuc counter
CC(=O)Nc1sc(N/N=C\c2ccccc2)nc1-c1cccs1	3.3%	5.6%	-49.4%	?	?	19µM*
COc1cc(C(=O)N2C[C@@H]3CCC[C@H]2C3)ccc1OC1CCN(C(C)=O)CC1	-0.2%	0.0%	.	6.1%	1.6%	1.4%
COCCNC(=O)/C(C#N)=C/c1cc(C)n(C2CCCCC2)c1C	1.78µM*	0.794µM*	6.31µM*	?	1.3%	3.01µM*
CCC(C)c1ccc(NC(=O)c2ccco2)cc1 (centres undefined)	0.141µM*	0.316µM*	.	?	0.58µM*	0.426µM*
Cc1c(C(=O)O)oc2ccc(S(=O)(=O)NCc3ccccc3)cc12	5.2%	0.7%	3.2%	9.2µM*	-0.4%	4.8%
O=C(Nc1ccncc1)c1ccc2c(c1)S(=O)(=O)c1ccccc1C2=O	-14.0%	-19.8%	-34.6%	9.2µM*	-10.6%	2.3%
COC(=O)c1ccccc1NC(=O)c1cn(-c2ccc(C)c(C)c2)c(=O)c2ccccc12	-3.2%	-8.8%	-21.8%	9.2µM*	-8.5%	3.1%
CCc1ccc(NC(=O)c2ccc(F)c(S(=O)(=O)N3CCN(c4ccc(OC)cc4)CC3)c2)cc1	.	.	.	.	.	-2.0%
COC(=O)Cc1c(C)nc2nc(NCc3ccc(Br)cc3)[nH]n2c1=O	.	.	4.7%	.	.	?
CC1(C)C2CC=C(/C=N/NC(=O)c3ccccc3Br)C1C2 (centres undefined)	0.3%	-0.5%	-5.2%	8.6%	1.9%	-1.1%
O=C1/C(=C\c2ccc(Br)o2)SC(=Nc2ccccc2)N1c1ccccc1	1.3%	0.2%	-24.0%	?	-0.5%	3.5%
CCC(=O)Nc1ccc(C(=O)Nc2cccnc2)cc1	10.5%	-0.5%	?	?	?	?
CCn1c(SCC(=O)Nc2ccc(C(C)=O)cc2)nc2nc3c(cc2c1=O)CCCC3	12.1%	20.6%	-75.6%	?	?	?
O=C(Nc1ccccc1N1CCOCC1)c1ccc2ccccc2n1	26.0%	27.8%	6.8%	10.5%	1.0%	7.57µM*
COc1ccc(-c2cc(C(=O)N3CCN(c4ccccc4F)CC3)c3ccccc3n2)c(OC)c1	-7.0%	-0.7%	.	5.8µM*	-13.7%	-3.1%
CC(=O)c1c(C)[nH]c(C(=O)OCC(=O)Nc2cc(C)on2)c1C	2.0%	-2.1%	-39.4%	-28.1%	5.8%	0.9%
COC1=C(c2ccccc2)C(=O)c2ccccc2C1=O	-0.6%	12.5%	-19.2%	-10.9%	-7.9%	-15.0%
Cc1ccc(-n2ncc3c(N4CCN(Cc5ccccc5)CC4)ncnc32)cc1Cl	.	.	.	.	.	-11.1%
O=Cc1ccc(OC(=O)/C=C/c2ccccc2)cc1	-1.3%	5.1%	.	1.4%	0.6%	19µM*
COc1ccccc1CN1CC(C(=O)N(C)Cc2ccc(C)o2)CCC1=O (centres undefined)	-0.1%	1.9%	.	29.4%	3.7%	?
O=C(N/N=C/C(Br)=C/c1ccccc1)c1cccnc1	0.8%	12.3%	.	32.2%	?	13.5µM*
Cc1cc(N/N=C/c2ccc(N(C)C)cc2)c2ccccc2n1	-2.8%	-3.2%	.	0.7%	8.1%	?
COc1cccc(-n2c(-c3ccco3)nc3c(cnn3-c3ccc(C)cc3)c2=O)c1	.	.	-34.8%	.	.	-4.9%
CC1(C)Cc2c(sc(N)c2C#N)C(C)(C)N1	0.4%	-1.3%	.	17.9%	-0.1%	-3.2%
O=C(Cn1cnc2ccccc2c1=O)c1ccc2c(c1)OCCO2	2µM*	1.26µM*	11.2µM*	?	?	6.01µM*
SMILES	NPC1 prom act	Rab9 promoter act	SMN2 splice enh	ELG1 repair inh	ELG1 genotox	FLuc counter
COc1ccc(OCCC(=O)N2CCN(C)CC2)cc1	-5.3%	-5.4%	.	1.2%	1.8%	-2.7%
COc1cccc(C2=CC(c3cccc(OC)c3OC)n3nnnc3N2)c1 (centres undefined)	-10.8%	12.3%	?	-2.3%	?	23.9µM*
CCOC(=O)c1cc(-c2cccs2)nc2c1c(C)nn2-c1ccccn1	-1.8%	-1.1%	-50.0%	?	-9.3%	?
COC(=O)CCCn1nc(NC(=O)c2ccco2)cc1C	3.3%	20.3%	.	-2.6%	7.1%	-4.0%
COCCc1nc2ccc(C(=O)N(C)Cc3cccc(-n4cccn4)c3)cc2o1	2.82µM*	2.82µM*	.	?	?	21.3µM*
CC(C)(C)c1ccc(OCC(=O)N2CCCCCC2)c(Br)c1	?	?	12.6µM*	?	?	15.1µM*
COCCNC(=S)Nc1ccc(Cl)c(Cl)c1	1.6%	-0.8%	?	-2.8%	-2.4%	-2.1%
O=C(NC1CCCc2ccccc21)c1ccccc1Br (centres undefined)	-2.5%	-0.7%	-11.1%	-5.3%	-0.9%	-0.2%
CCOC(=O)C1=CN(Cc2cccc(F)c2)S(=O)(=O)N(C)C1c1ccc2ccccc2c1 (centres undefined)	.	.	.	2.3%	0.0%	.
Cc1ccc2c(=O)n3c(nc2c1)C(Cc1ccc(O)cc1)NC(=O)c1ccc(Cl)cc1-3 (centres undefined)	.	.	.	9.2%	-0.4%	.
COc1ccc(OC)c(NC(=O)CSc2nnc(-c3ccco3)n2-c2ccccc2)c1	-4.7%	-7.8%	-3.4%	10.3µM*	-10.3%	4.1%
O=S(=O)(CCSc1ccccn1)c1nc2ccccc2s1	-1.2%	-4.4%	11.2µM*	5.3%	-10.0%	3.1%
COc1ccc(Oc2ccc(/C=C/C(=O)c3cccc(OC)c3)cc2[N+](=O)[O-])cc1	-0.1%	-7.2%	-33.1%	?	-10.7%	-13.7%
COc1ccc(-c2nc(CS(=O)CC(=O)NCc3ccc4c(c3)OCO4)c(C)o2)cc1OC (centres undefined)	1.5%	3.5%	.	14.6µM*	-4.9%	-7.4%
CC(C)(C)c1ccc(Oc2ccc(NC(=O)CCC(=O)OCC(=O)c3ccccc3)cc2)cc1	.	.	4.0%	.	.	?
Cn1ccc2c([N+](=O)[O-])cccc2c1=O	-9.3%	-5.9%	10.8%	?	-3.3%	0.5%
O=C(Nc1nnc(-c2ccco2)s1)C1CCCCC1	3.55µM*	3.16µM*	-9.2%	?	9.5%	?
Cc1ccc2nc(-c3ccc(NC(=O)CN4CCN(c5ccccn5)CC4)cc3)sc2c1	?	?	.	?	?	10.7µM*
N/C(=N\OC(=O)Cc1cccs1)c1ccc(Cl)cc1	20.2%	24.1%	.	?	?	13.5µM*
O=C1c2ccccc2S(=O)(=O)N1Cc1nc2ccccc2s1	?	-11.1%	-68.9%	?	15.9%	19µM*
